Test results published in PubChem BioAssay (NCATS).
Records with an inconclusive call do not appear. Unless noted, calls come from the whole dose curve; as a rule, active = well fitted curve in either direction with a large enough effect (not every such curve was filed as active); inconclusive = small, poorly fitted or top-dose-only effect, or another doubt; inactive = flat fitted curve, though single readings scatter.

Assays:
[1] = AP1 Signaling Pathway (AID 357); conditions: ME-180 AP-1-bla reporter, EGF-induced, beta-lactamase ratio, 5 h; at 17.2 µM (top of the series) unless noted;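 note: ME-180 reporter cells stimulated with EGF at its EC50 level; % is set by controls: 0 for no effect and ±100 for the full control effect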
Procedure, shortened: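 A ratiometric CCF4 readout (405 nm excitation; 460 and 530 nm emission) quantified AP-1-driven beta-lactamase in ME-180 cells after 5 h with compound and EC50 EGF; AC50 values were derived for activators and inhibitors.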

[2] = Stat Signaling Pathway (AID 446); conditions: ME-180 (cervical carcinoma) SIE beta-lactamase reporter, IL-6 stimulated, 5 h; at 17.2 µM (top of the series) unless noted;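 note: ME-180 cervical cancer cells given 40 pM IL-6 alongside compound; SIE-controlled beta-lactamase reporter measured as 460/530 nm FRET emission ratio; % is set by controls: 0 for no effect and ±100 for the full control effect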
Procedure, shortened: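 FRET read-out (405 nm excitation, 460/530 nm emission) of a beta-lactamase reporter under a STAT-inducible element in ME-180 cervical carcinoma cells. Cells with compound receive 40 pM IL-6 for 5 h. Values are normalised to AC90 stimulation and AC90 JAK-inhibitor controls.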

[3] = target: Glucocorticoid receptor (Homo sapiens) (UniProt P04150); assay: GR-GFP Redistribution (AID 450;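 active = compounds whose dose series gives a full or clear partial fitted curve of increased nuclear translocation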; note: potency is the fitted concentration of half-maximal effect); conditions: U2OS GR-GFP nuclear translocation, laser cytometry, 2 h; series mostly up to 20.6 µM
Glucocorticoid receptor (Homo sapiens), sequence (P04150 whole entry, looked up): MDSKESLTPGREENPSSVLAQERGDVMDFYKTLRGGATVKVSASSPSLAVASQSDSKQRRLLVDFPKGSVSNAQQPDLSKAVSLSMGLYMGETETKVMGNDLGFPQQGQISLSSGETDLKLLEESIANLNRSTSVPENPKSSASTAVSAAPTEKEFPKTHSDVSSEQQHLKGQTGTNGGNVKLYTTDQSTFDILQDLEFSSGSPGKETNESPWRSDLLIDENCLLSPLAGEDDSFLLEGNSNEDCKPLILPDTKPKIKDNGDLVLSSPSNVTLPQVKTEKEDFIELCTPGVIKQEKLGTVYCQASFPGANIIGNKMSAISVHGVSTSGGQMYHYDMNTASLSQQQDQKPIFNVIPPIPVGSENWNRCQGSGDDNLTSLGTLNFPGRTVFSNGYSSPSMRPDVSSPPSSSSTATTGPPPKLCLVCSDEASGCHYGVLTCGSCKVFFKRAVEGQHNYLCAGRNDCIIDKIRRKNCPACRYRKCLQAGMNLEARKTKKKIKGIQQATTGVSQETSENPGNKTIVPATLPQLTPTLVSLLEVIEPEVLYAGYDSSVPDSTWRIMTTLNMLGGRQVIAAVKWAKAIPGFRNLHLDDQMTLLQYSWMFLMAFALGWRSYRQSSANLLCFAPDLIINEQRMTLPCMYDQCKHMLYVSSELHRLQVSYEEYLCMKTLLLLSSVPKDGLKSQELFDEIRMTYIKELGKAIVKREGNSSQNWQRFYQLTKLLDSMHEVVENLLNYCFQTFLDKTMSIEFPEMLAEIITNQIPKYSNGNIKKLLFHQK

C=CCN(CC=C)c1nc2ccccc2nc1C(C#N)C(=O)OC(C)C (stereo not given)
inactive: activity change, negative = inhibition [1] -13.3% | activity, negative = inhibition [2] -28.3% | Potency [3] > 20.6 µM

Cc1ccc(OCC(=O)N2CCC(N3CCCCCC3)CC2)cc1
inactive: activity change, negative = inhibition [1] 3.92% | activity, negative = inhibition [2] 17.9% | Potency [3] > 20.6 µM

COc1ccc(C2NC(=O)NC(O)(C(F)(F)F)C2C(=O)c2ccc(F)cc2)cc1 (stereo not given)
inactive: activity change, negative = inhibition [1] -8.86% | activity, negative = inhibition [2] -0.989% | Potency [3] > 20.6 µM

CCCc1cc(C(=O)Cc2ccc(F)cc2)c(O)cc1O
inactive: activity change, negative = inhibition [1] -28% | activity, negative = inhibition [2] -25.5% | Potency [3] > 20.6 µM

COc1ccccc1-c1nn2c(-c3ccco3)nnc2s1
inactive: activity change, negative = inhibition [1] 0.523% | activity, negative = inhibition [2] -5.72% | Potency [3] > 20.6 µM

O=S(=O)(c1ccccc1)N1CCC(N2CCCCCC2)CC1
inactive: activity change, negative = inhibition [1] 5.59% | activity, negative = inhibition [2] 4.98% | Potency [3] > 20.6 µM

OCCNc1nc(-c2ccccc2)c2ccccc2n1
inactive: activity change, negative = inhibition [1] -11.6% | activity, negative = inhibition [2] -4.38% | Potency [3] > 20.6 µM

C=C(C)CSc1nnc2n(C)c(=O)c3c4c(sc3n12)CCC4
inactive: activity change, negative = inhibition [1] -2.43% | activity, negative = inhibition [2] 2.61% | Potency [3] > 20.6 µM

Nc1nnnn1/N=C/c1ccco1
inactive: activity change, negative = inhibition [1] 2.89% | activity, negative = inhibition [2] -1.38% | Potency [3] > 20.6 µM

Cc1ccc(Cn2ncc3c(N4CCN(Cc5ccc(Cl)cc5)CC4)ncnc32)cc1
inactive: activity change, negative = inhibition [1] -8.19% | activity, negative = inhibition [2] -14.5% | Potency [3] > 20.6 µM

CC(C)C1=C2OC(N)=C(C#N)C(C#N)=C2C(C)CC1 (stereo not given)
inactive: activity change, negative = inhibition [1] -2.44% | activity, negative = inhibition [2] 5.25% | Potency [3] > 20.6 µM

COc1cccc(C2=CC(c3ccc(N(C)C)cc3)n3nnnc3N2)c1 (stereo not given)
inactive: activity change, negative = inhibition [1] -12.2% | activity, negative = inhibition [2] 14.4% | Potency [3] > 20.6 µM

CCN(CC)C(=O)CSc1nc2ccccc2c(=O)n1CC1CCCCC1
inactive: activity change, negative = inhibition [1] -21.3% | activity, negative = inhibition [2] -17.5% | Potency [3] > 20.6 µM

CCCCCCSC1=C(C#N)C(c2ccccc2)CC(=O)N1 (stereo not given)
inactive: activity change, negative = inhibition [1] -25.4% | activity, negative = inhibition [2] -19.8% | Potency [3] > 20.6 µM

CC1(C)Cc2c(sc3nc(SCC#N)n(C4CCCCC4)c(=O)c23)CO1
inactive: activity change, negative = inhibition [1] 1.9% | activity, negative = inhibition [2] 10% | Potency [3] > 20.6 µM

CCCSc1nc(N2CCOCC2)c2c(c1C#N)CCCC2
inactive: activity change, negative = inhibition [1] 20.8% | activity, negative = inhibition [2] -3.09% | Potency [3] > 20.6 µM

CC(C)c1nc(NCCN2CCOCC2)c(C#N)c2c1COC(C)(C)C2
inactive: activity change, negative = inhibition [1] -27% | activity, negative = inhibition [2] -1.06% | Potency [3] > 20.6 µM

Oc1ccc(Br)cc1-c1cc(-c2ccccc2F)[nH]n1
inactive: activity change, negative = inhibition [1] 13.3% | activity, negative = inhibition [2] -0.726% | Potency [3] > 20.6 µM

CCCOc1ccc(C(C)=O)cc1CSCCC#N
inactive: activity change, negative = inhibition [1] -12.7% | activity, negative = inhibition [2] 85.5% | Potency [3] > 20.6 µM

Cc1nnc(NCc2n[nH]c(=O)c3ccccc23)c2ccccc12
inactive: activity change, negative = inhibition [1] 29.7% | activity, negative = inhibition [2] 25.1% | Potency [3] > 20.6 µM

Cc1cc2c(c(=O)n1Cc1ccccn1)C(c1ccc3c(c1)OCO3)C(C#N)=C(N)O2 (stereo not given)
inactive: activity change, negative = inhibition [1] -7.52% | activity, negative = inhibition [2] -11.7% | Potency [3] > 20.6 µM

CCCCCNc1nc(N2CCCC2)c2c(c1C#N)CCN(C)C2
inactive: activity change, negative = inhibition [1] 3.36% | activity, negative = inhibition [2] -7.71% | Potency [3] > 20.6 µM

Brc1ccc(-c2cnc3n2CCCC3)cc1
inactive: activity change, negative = inhibition [1] 1.22% | activity, negative = inhibition [2] 16.1% | Potency [3] > 20.6 µM

CCSc1nc2sc3c(c2c2nnc(SCC(=O)NCc4ccco4)n12)CCCC3
inactive: activity change, negative = inhibition [1] -11.8% | activity, negative = inhibition [2] -18.7% | Potency [3] > 20.6 µM

Cc1cc(Cn2ccnc2)c(C)cc1Cn1ccnc1
inactive: activity change, negative = inhibition [1] 0.168% | activity, negative = inhibition [2] 2% | Potency [3] > 20.6 µM

COc1ccc(S(=O)(=O)N2CCC(N3CCCCC3)CC2)cc1
inactive: activity change, negative = inhibition [1] 7.98% | activity, negative = inhibition [2] 6.94% | Potency [3] > 20.6 µM

COC(=O)c1c(NC(=O)c2nn(C)cc2Cl)sc2c1CCCC2
inactive: activity change, negative = inhibition [1] -24.3% | activity, negative = inhibition [2] -10.7% | Potency [3] > 20.6 µM

COc1cccc(CNc2ccc(Br)cn2)c1O
inactive: activity change, negative = inhibition [1] -25.3% | activity, negative = inhibition [2] -14.6% | Potency [3] > 20.6 µM

Cc1cc(N2C(=O)C(=O)/C(=C(/O)c3ccccc3)C2c2cccc(Br)c2)no1 (stereo not given)
inactive: activity change, negative = inhibition [1] -11.1% | activity, negative = inhibition [2] -23.1% | Potency [3] > 20.6 µM

c1ccc2c(N3CCCCC3)nc(N3CCCCC3)nc2c1
inactive: activity change, negative = inhibition [1] 21.1% | activity, negative = inhibition [2] -3.49% | Potency [3] > 20.6 µM

CN1CCN(CC(=O)Nc2nc(-c3ccccc3)cs2)CC1
inactive: activity change, negative = inhibition [1] 9.16% | activity, negative = inhibition [2] -4.84% | Potency [3] > 20.6 µM

CCOC(=O)c1nc2nc(C)c(Cl)c(=O)n2[nH]1
inactive: activity change, negative = inhibition [1] -6.21% | activity, negative = inhibition [2] 5.64% | Potency [3] > 20.6 µM

CCc1cc(=O)oc2c(CN3CCN(C)CC3)c(O)c(Cl)cc12
inactive: activity change, negative = inhibition [1] 12.5% | activity, negative = inhibition [2] 2.51% | Potency [3] > 20.6 µM

CCN(CC)CCCn1c(C)cc2c(c1=O)C(c1cccc(Cl)c1)C(C#N)=C(N)O2 (stereo not given)
inactive: activity change, negative = inhibition [1] -4.22% | activity, negative = inhibition [2] -2.98% | Potency [3] > 20.6 µM

Cc1ccc2c(c1)[C@@H]1CN(C)CC[C@@H]1N2S(=O)(=O)c1ccc(F)cc1
inactive: activity change, negative = inhibition [1] 12.8% | activity, negative = inhibition [2] 5.84% | Potency [3] > 20.6 µM

N#Cc1nc(COc2ccccc2Cl)oc1NCc1ccc(F)cc1
inactive: activity change, negative = inhibition [1] -5.24% | activity, negative = inhibition [2] -20.3% | Potency [3] > 20.6 µM

CCCCNC(=O)N(C)c1nncnc1C(=O)NC
inactive: activity change, negative = inhibition [1] 16.6% | activity, negative = inhibition [2] 11.5% | Potency [3] > 20.6 µM

CN1CCN(CCC(=O)N2c3ccccc3Sc3ccc(Cl)cc32)CC1
inactive: activity change, negative = inhibition [1] 12.7% | activity, negative = inhibition [2] 6.36% | Potency [3] > 20.6 µM

CCn1cc(C(=O)NCCc2ccccc2)c(=O)c2cc(F)c(N3CCN(C)CC3)cc21
inactive: activity change, negative = inhibition [1] -9.7% | activity, negative = inhibition [2] -5.45% | Potency [3] > 20.6 µM

CCCN(CCC)c1nc2ccccc2nc1C(C#N)C(=O)OC(C)COC (stereo not given)
inactive: activity change, negative = inhibition [1] -15.4% | activity, negative = inhibition [2] -20.4% | Potency [3] > 20.6 µM

N#Cc1c(N2CCOCC2)nc(N2CCCCC2)c2c1CCN(C1CCCCC1)C2
inactive: activity change, negative = inhibition [1] -8.29% | activity, negative = inhibition [2] 4.09% | Potency [3] > 20.6 µM

Nc1c(C(=O)NCC2CCCO2)c2nc3ccccc3nc2n1/N=C/c1ccncc1 (stereo not given)
inactive: activity change, negative = inhibition [1] -7.06% | activity, negative = inhibition [2] -9.64% | Potency [3] > 20.6 µM

O=C1C=C(N2CCN(C3=CC(=O)CCC3)CC2)CCC1
inactive: activity change, negative = inhibition [1] 20.4% | activity, negative = inhibition [2] 13.1% | Potency [3] > 20.6 µM

COC(=O)CN(c1nc(C)c(Br)c(OC)n1)S(=O)(=O)c1ccc(C)cc1
inactive: activity change, negative = inhibition [1] -6.01% | activity, negative = inhibition [2] 7.73% | Potency [3] > 20.6 µM

CN(C)CCCOC(=O)c1ccc(Cl)cc1Cl
inactive: activity change, negative = inhibition [1] 13.3% | activity, negative = inhibition [2] 2.76% | Potency [3] > 20.6 µM

Cn1c(=O)c2c3c(sc2n2c(SCc4ccccc4)nnc12)CCCC3
inactive: activity change, negative = inhibition [1] -6.83% | activity, negative = inhibition [2] -27.8% | Potency [3] > 20.6 µM

COc1cccc(-c2nc(N3CCC(C)CC3)c3ccccc3n2)c1O
inactive: activity change, negative = inhibition [1] 16.6% | activity, negative = inhibition [2] 5.63% | Potency [3] > 20.6 µM

C(=N\n1cnnc1)/c1ccccn1
inactive: activity change, negative = inhibition [1] 1.5% | activity, negative = inhibition [2] 7.02% | Potency [3] > 20.6 µM

CC1(C)C2CCC1(C)C(NC(=O)CCN1CCCCC1)C2 (stereo not given)
inactive: activity change, negative = inhibition [1] 6.22% | activity, negative = inhibition [2] 8.36% | Potency [3] > 20.6 µM

Cn1c(=O)c2c(nc(SCCN3CCCCC3)n2Cc2ccc(Cl)cc2)n(C)c1=O
inactive: activity change, negative = inhibition [1] 11.2% | activity, negative = inhibition [2] -9.94% | Potency [3] > 20.6 µM

Cc1cccc(OCC(=O)N2CCC(N3CCCCCC3)CC2)c1
inactive: activity change, negative = inhibition [1] 4.73% | activity, negative = inhibition [2] 5.82% | Potency [3] > 20.6 µM

COc1cccc(C(=O)OCCN(C)C(C)(C)C)c1
inactive: activity change, negative = inhibition [1] 2.79% | activity, negative = inhibition [2] 3.74% | Potency [3] > 20.6 µM

CCCC(=O)Nc1nn(CCC)c2nc3ccccc3cc12
inactive: activity change, negative = inhibition [1] -2.33% | activity, negative = inhibition [2] -4.63% | Potency [3] > 20.6 µM

CN(CC(O)COc1ccc(OCC(O)CN(C)C2CCCCC2)cc1)C1CCCCC1 (stereo not given)
inactive: activity change, negative = inhibition [1] 11.3% | activity, negative = inhibition [2] 12.2% | Potency [3] > 20.6 µM

COc1ccc(/C=N/n2cncn2)cc1CSc1ccccn1
inactive: activity change, negative = inhibition [1] -9.09% | activity, negative = inhibition [2] 10.6% | Potency [3] > 20.6 µM
